Test results: ChEMBL document CHEMBL3433997, “St. Jude Leishmania screening dataset” (2016)

What was measured:
Format in all cases: functional
[1] = molecular target: Solute carrier family 2, facilitated glucose transporter member 1 (Homo sapiens) (UniProt P11166); assay: ST_JUDE_LEISH: Cytotoxicity at 2uM final concentration against transgenic Leishmania Mexicana promastigotes LmGLUT1 that are glucose transport deficient and complemented with the human glucose transporter GLUT1. Activity is measured by DNA content using SYBR green in vitro
[2] = molecular target: Hexose transporter 1 (Plasmodium falciparum) (UniProt O97467); assay: ST_JUDE_LEISH: Cytotoxicity at 2uM final concentration against transgenic Leishmania Mexicana promastigotes LmPfHT that are glucose transport deficient and complemented with the Plasmodium falciparum hexose transporter. Activity is measured by DNA content using SYBR green in vitro
[3] = molecular target: Glucose transporter (Leishmania mexicana) (UniProt O61059); assay: ST_JUDE_LEISH: Cytotoxicity at 2uM final concentration against transgenic Leishmania Mexicana promastigotes LmGT2 that are glucose transport deficient and complemented with the L. Mexicana glucose transporter 2. Activity is measured by DNA content using SYBR green in vitro

Solute carrier family 2, facilitated glucose transporter member 1 (Homo sapiens), sequence (P11166 whole entry): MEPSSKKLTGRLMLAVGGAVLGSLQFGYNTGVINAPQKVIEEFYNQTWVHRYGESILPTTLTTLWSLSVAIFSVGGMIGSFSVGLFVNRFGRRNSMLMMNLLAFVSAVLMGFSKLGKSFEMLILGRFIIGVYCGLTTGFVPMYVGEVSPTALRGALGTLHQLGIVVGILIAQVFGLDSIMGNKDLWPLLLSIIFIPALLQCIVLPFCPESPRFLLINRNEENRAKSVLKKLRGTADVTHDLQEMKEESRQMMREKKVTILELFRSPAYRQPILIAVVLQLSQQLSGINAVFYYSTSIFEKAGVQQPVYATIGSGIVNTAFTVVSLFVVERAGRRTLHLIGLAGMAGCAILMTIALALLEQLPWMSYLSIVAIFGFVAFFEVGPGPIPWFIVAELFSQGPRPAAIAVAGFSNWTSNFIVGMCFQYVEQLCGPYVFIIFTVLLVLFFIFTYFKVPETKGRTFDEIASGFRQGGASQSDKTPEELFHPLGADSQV

| Structure (SMILES) | inhibition [1] [%] | inhibition [2] [%] | inhibition [3] [%] |
| --- | --- | --- | --- |
| CS(=O)(=O)Nc1cccc(-c2cnc3[nH]cc(-c4ccc(C(=O)O)c(F)c4)c3c2)c1 | -2.02 | -1.06 | 1.09 |
| CCn1c(-c2nc(-c3ccnc(N4CCN(C)CC4)c3)cnc2N)nc2cc(S(C)(=O)=O)ccc21 | 36.5 | 45.3 | 20.7 |
| CCOc1cc(C)c(C2CCN(CCCCNC(=O)c3ccc(NC(=O)c4ccc(Cl)cc4)cc3)CC2)cc1C | -0.49 | -0.72 | -0.67 |
| COc1ccc(Nc2ncc3c(-c4cccc(NC(=O)CC(C)C)c4)c[nH]c3n2)cc1OC | 7.31 | 8.48 | 6.64 |
| O=C(Cc1n[nH]c(=O)c2ccccc12)Nc1cccc(C(=O)Nc2cccc(C(F)(F)F)c2)c1 | 3.52 | 4.12 | 2.16 |
| CCN(CCCN1CCCCC1)c1cc(C)nc(Nc2ccc(Cl)cc2)n1 | 1.87 | 2.6 | 1.8 |
| COC(=O)C(C)(C)Cc1c(SC(C)(C)C)c2cc(C(C)C)ccc2n1Cc1ccc(Cl)cc1 | 2.2 | 5.38 | -0.32 |
| O=C(c1cccc(-c2ccc(-c3nc4cc(F)ccc4[nH]3)s2)c1)N1CCCCC1CN1CCC(O)C1 (stereo not drawn) | 2.59 | 1.6 | 1.75 |
| CCN1CCN(c2cc(C)c3cc(NC(=O)c4ccc([N+](=O)[O-])c(C)c4)ccc3n2)CC1 | 3.68 | 5.06 | 7.26 |
| CCCNC(=O)C1CCN(C(c2ccccc2)c2ccc(Cl)c(Cl)c2)CC1 (stereo not drawn) | 4.42 | 5.75 | 3 |
| N=C(N)c1cccc(OCCCOc2cccc(NC(=O)Nc3ccc([N+](=O)[O-])cc3)c2)c1 | 4.46 | 3.16 | 2.32 |
